The results in this text go back to PubChem BioAssay (NCI).

What all share (assay): NCI-60 one-dose screen, 48 h (100 = growth as untreated, 0 = no growth, -100 = all killed)
Holding throughout (conditions): 10 µM unless noted

For test [1], the system named is SR leukemia.
Test [2] relates to RPMI-8226 leukemia.
For test [3], the system named is OVCAR-8 ovarian.
The subject of test [4] is OVCAR-5 ovarian.
For test [5], the system named is OVCAR-4 ovarian.
Test [6] relates to SK-OV-3 ovarian.
Test [7] relates to IGROV1 ovarian.
Test [8] concerns OVCAR-3 ovarian.
Test [9] has as its system NCI/ADR-RES ovarian.
The test system of test [10] is T-47D breast.
Test [11] relates to MDA-MB-435 melanoma.
The test system of test [12] is SW-620 colon.
Test [13] has as its system MCF7 breast.
For test [14], the system named is HCT-116 colon.
Test [15] relates to HCC-2998 colon.
The subject of test [16] is KM12 colon.
In test [17] the test system is BT-549 breast.

About 83,000 compounds went through this panel and 20% of them were active in at least one assay; those are over-represented in the sample as a whole.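 96-well plates, one dose, 48 hours. Percent growth reported; active if below 10.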 A number with no mark means an inactive call. Activity calls are given as the source filed them.

In the case of `O=C(O)CS(=O)c1ccc(Cl)cc1` (stereo unspecified), the growth in [1] is 84.9%; in test [2], 116%; in [3] it was 99%; in test [4] it was 95.5%; in test [5], 114%; in test [6] it was 107%. The growth in test [7] was 115%; in test [8], 115%; in test [9], 109%; in [10], 101%; in test [11] it was 102%; in test [12] it was 106%. The growth in test [13] is 101%; in test [14], 97.6%; in [15], 97.1%; in test [16] it was 103%.

Consider `N#CC1=C(N2CCOCC2)NC2c3ccccc3Sc3ccccc3N2C1=N` (stereo unspecified), for which the growth in test [1] is 119%; in [2] it was 106%; in test [3], 98.7%; in [4] it was 109%; in [5] it was 109%; in test [6], 81.7%. The growth was 79.1% in [7]; 103% in test [8]; 89.9% in test [9]; 85.8% in [10]; 97.2% in test [17]; 107% in test [11]. The growth is 98.4% in [13], 97.2% in test [14], 104% in test [15] and 110% in test [16].

Regarding `CCCCN(CCC)CCCCCCCCCCN1CCCc2ccccc21`, the growth was 10.5% in test [1]; -2.32% (active) in [2]; 102% in [3]; 108% in test [4]; 79.4% in [5]; 81.4% in [6]. The growth in test [7] was 48.5%; in test [8], 53.7%; in [9] it was 90.1%; in [10], 102%; in test [17] it was 89.6%; in test [11], 85.2%. Also, the growth in test [12] was 43.9%; in test [13], 76.2%; in test [14], 58.3%; in [15] it was 98.3%; in test [16], 45.2%.

Take `CCOC(=O)C1CCCN1C(=O)C1(NC(C)=O)CCCC1` (stereo unspecified): the growth in test [1] was 102%; in [2] it was 95.7%; in test [3], 103%; in test [4], 96.4%; in test [5], 105%; in test [6] it was 104%. Besides, the growth in test [7] is 96.8%; in test [8] it was 103%; in test [9], 103%; in test [10], 100%; in test [17] it was 95.5%; in test [11], 103%. The growth in test [12] was 99.6%; in test [13], 99.3%; in test [14], 96.4%; in test [15], 108%; in test [16] it was 91.2%.

For `CCCCS(=O)(=O)c1cc(Nc2ccc(O)c3c2C(=O)c2ccccc2C3=O)ccc1C`, the growth in test [1] was 58.6%; in test [2], 80.9%; in test [3], 86.6%; in test [4], 78.5%; in test [5], 78.9%; in test [6], 87.8%. Also, the growth in test [7] is 81.8%; in test [8], 46.4%; in test [9], 82.2%; in test [10] it was 75.6%; in test [11], -85.7% (active); in test [12], 103%. Moreover, the growth in [13] is 33.8%; in test [14] it was 78.7%; in [15], 67%; in test [16], 73.4%.

With `CCCCCN1CCN(C(CC(=O)c2ccccc2)C(=O)c2ccccc2)CC1` (stereo unspecified), the growth is 0.154% (active) in test [1]; 12.6% in [2]; 101% in test [3]; 110% in [4]; 107% in [5]; 102% in test [6]. Also, the growth in [7] was 57.8%; in test [8], 55.3%; in [9] it was 99%; in test [10] it was 101%; in test [17], 96.2%; in [11], 95.5%. For the same compound, the growth is -100% (active) in [12]; 89.6% in [13]; 77.4% in [14]; 106% in test [15]; 102% in test [16].

As to `NC(CSC(c1ccccc1)(c1ccccc1)c1ccccc1)C(=O)NCC(=O)O` (stereo unspecified), the growth was 34.1% in test [1]; 49.3% in [2]; 70.7% in test [3]; 94.7% in test [4]; 100% in test [5]; 35% in test [6]. Besides, the growth was 72.6% in test [7]; 98% in test [8]; 108% in test [9]; 96.1% in test [10]; 70.4% in test [17]; -5.86% (active) in test [11]. Besides, the growth in [12] is 41.6%; in test [13] it was 45%; in [14] it was 40.8%; in test [15], 28%; in test [16] it was 77.5%.

With `O=C1C=C(OCC=C(C(F)(F)F)C(F)(F)F)c2ccccc2C1=O`, the growth is -19.7% (active) in test [1]; -38.7% (active) in test [2]; -22.8% (active) in test [3]; 96.3% in test [4]; -7.2% (active) in test [5]; 59.8% in [6]. The growth in [7] is -12.4% (active); in test [8] it was -19.9% (active); in test [9] it was 28.6%; in [10] it was -68.9% (active); in test [17], 39%; in test [11], -40.2% (active). The growth in test [12] is -34.9% (active); in [13] it was -76.8% (active); in [14] it was -33.3% (active); in test [15] it was -12.1% (active); in [16], 43.3%.

`CC1(C)N=C(N)N=C(N)N1c1cccc(CCCCOc2ccccc2)c1`: the growth is 31.6% in test [1]; 8.3% (active) in [2]; 19.9% in [3]; 29.6% in test [4]; 61% in test [5]; 41.8% in test [6]. Further, the growth in test [7] is 26.6%; in test [8], 26.5%; in test [9] it was 107%; in test [10] it was 37.7%; in test [17], 35.7%; in test [12], 12.6%. For the same compound, the growth in test [13] was 1.62% (active); in [14], 11.3%; in test [15] it was 27.1%; in test [16], 15.9%.

Regarding `NC(N)=N/N=C/c1cccc(Br)c1`, the growth in [1] was 104%; in test [2], 95.3%; in test [3], 110%; in test [4], 104%; in test [5], 91.6%; in [6], 91.4%. For the same compound, the growth in [7] was 86.4%; in test [8], 99.8%; in test [9] it was 103%; in [10], 86.8%; in [17], 87%; in test [11], 105%. Besides, the growth was 102% in test [12]; 90.5% in [13]; 92.5% in [14]; 101% in [15]; 107% in test [16].

As to `C=CN(C)S(C)(=O)=O`, the growth in [1] is 14.2%; in [2], 16.8%; in [3], 34.8%; in [4], 90.9%; in test [5] it was 70.4%; in [6], 13.8%. Also, the growth was 51.5% in [7]; -14.1% (active) in test [8]; 20.1% in test [9]; 16.8% in test [10]; 46.8% in [17]; -35.4% (active) in test [11]. The growth in [12] was 19.9%; in [13] it was 4.56% (active); in test [14] it was 19.7%; in [15], 53%; in test [16], 33.6%.

Take `O=C(CCC(=O)N(CCO)CCO)N(CCO)CCO`: the growth in test [1] is 89.8%; in test [2], 101%; in [3] it was 103%; in [4], 105%; in test [5], 105%; in test [6], 99%. The growth in test [7] was 98.1%; in test [8] it was 97.5%; in test [9] it was 108%; in test [10] it was 98.5%; in test [17] it was 93.5%; in test [11], 109%. The growth in [12] is 106%; in test [13], 94.6%; in test [14], 95.7%; in test [15], 110%; in test [16], 99.8%.

As to `CN1C(=O)C(=Cc2coc3ccc(Br)cc3c2=O)C(=O)N(C)C1=O`, the growth was 126% in [1]; 108% in [2]; 98.5% in test [3]; 114% in test [4]; 118% in [5]; 96.3% in [6]. In addition, the growth in test [7] is 101%; in test [8], 105%; in test [9] it was 97.9%; in test [10] it was 101%; in [17] it was 106%; in test [11], 109%. Also, the growth was 88.3% in [13], 95.2% in test [14], 98.5% in test [15] and 114% in test [16].

Turning to `O=C1C(Br)=CC2C1C1C3CCC3C2(Br)C12OCCO2` (stereo unspecified), the growth is 4.59% (active) in test [1]; 7.82% (active) in test [2]; 28.5% in test [3]; 33.5% in test [4]; 59.2% in test [5]; 32.1% in test [6]. Also, the growth in test [7] was 36.7%; in [8] it was 12.5%; in [9], 51.3%; in test [10], 3.72% (active); in [17] it was 45.6%; in test [11], 23.7%. Further, the growth in test [13] was 2.12% (active); in [14], 16.1%; in test [15], 74.8%; in test [16], 44.9%.

Consider `COc1ccc2cc(C(C)C(=O)Nc3ccc(S(=O)(=O)Nc4cc(C)on4)cc3)ccc2c1` (stereo unspecified), for which the growth in test [1] was 100%; in test [2], 96.6%; in test [3], 95.8%; in test [4], 112%; in test [5], 100%; in test [6], 101%. The growth is 114% in test [7]; 110% in test [8]; 105% in test [9]; 84.8% in test [10]; 105% in test [11]; 102% in test [13]. Further, the growth was 96.5% in test [14] and 110% in [16].

For `O=C(/C=C\c1ccc(NCc2ccc(C(=O)O)cc2)cc1)CCl`, the growth is -12.1% (active) in test [1]; 60.4% in test [2]; 66.9% in test [3]; 114% in test [4]; 90.6% in test [5]; 106% in test [6]. Further, the growth in test [7] is 90.4%; in test [8] it was 72.4%; in test [9] it was 100%; in [10] it was -22.8% (active); in test [17], 64.3%; in test [11] it was 89.5%. Moreover, the growth was 3.72% (active) in test [12]; 24% in test [13]; -15.3% (active) in test [14]; 97.5% in test [15]; 98.2% in [16].

Take `Oc1ccc([S+](c2ccc(O)cc2)c2ccc(O)cc2)cc1`: the growth was 89.1% in test [1]; 96% in test [2]; 94.3% in [3]; 101% in [4]; 107% in test [5]; 106% in [6]. For the same compound, the growth in [7] was 110%; in test [8], 114%; in test [9], 112%; in test [10] it was 107%; in [17], 107%; in test [11], 107%. For the same compound, the growth is 107% in test [12]; 98.8% in [13]; 107% in test [14]; 106% in test [15]; 107% in [16].

Turning to `CC#Cc1nc(Nc2cc(C)[nH]n2)c2ccccc2n1`, the growth in [1] is -5.19% [100 µM] (active); in test [2], -21.3% [100 µM] (active); in test [3] it was 13.8% [100 µM]; in test [4], 29.4% [100 µM]; in [5], 20% [100 µM]; in test [6], 29.4% [100 µM]. The growth is -46.7% [100 µM] (active) in test [7]; -59% [100 µM] (active) in test [8]; 20.3% [100 µM] in test [9]; 2.69% [100 µM] (active) in [10]; -61.9% [100 µM] (active) in [17]; -44.4% [100 µM] (active) in test [11]. In addition, the growth in test [13] was 6.03% [100 µM] (active); in test [14], -15.7% [100 µM] (active); in test [15], -86.3% [100 µM] (active); in [16], -74.6% [100 µM] (active).
